High-throughput results (PubChem)
CYP2C19 act = activators of human cytochrome P450 2C19; P33261; recombinant CYP2C19, luciferin-H EGE luminescence; active compounds read high; 0 = fully inhibited enzyme, 1 = untreated enzyme; activation factor at 5 µM; 96,000 tested, under 10 active; AID 1025;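 active = activation factor of at least 2 at 5 µM in the primary screen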
CYP2C9 act = activators of human CYP2C9; P11712; recombinant CYP2C9, luciferin-H conversion, luminescence; active compounds read high; factor 1 = untreated enzyme, 0 = blocked; activation factor at 5 µM; 96,000 tested, 1.4% active; AID 1024;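 active = activation factor of 2 or more for CYP2C9 at a 5 µM dose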
Target sequence (P11712 whole entry, looked up): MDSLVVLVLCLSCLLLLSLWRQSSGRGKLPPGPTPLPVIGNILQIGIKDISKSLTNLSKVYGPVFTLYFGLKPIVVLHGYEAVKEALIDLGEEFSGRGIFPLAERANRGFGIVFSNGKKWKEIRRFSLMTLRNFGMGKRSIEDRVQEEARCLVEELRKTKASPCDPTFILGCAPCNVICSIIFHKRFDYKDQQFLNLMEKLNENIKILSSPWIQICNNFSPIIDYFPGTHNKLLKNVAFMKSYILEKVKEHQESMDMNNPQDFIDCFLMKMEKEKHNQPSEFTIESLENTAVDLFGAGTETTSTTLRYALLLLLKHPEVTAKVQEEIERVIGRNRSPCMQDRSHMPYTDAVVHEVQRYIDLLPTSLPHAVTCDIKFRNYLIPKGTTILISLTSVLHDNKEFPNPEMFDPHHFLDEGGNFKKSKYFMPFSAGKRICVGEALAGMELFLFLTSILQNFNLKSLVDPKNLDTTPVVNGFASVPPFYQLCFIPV
PostGolgi ctrl = yeast control strain growth, post-Golgi counter-screen; efflux-deficient yeast background strain, growth absorbance A615, 16 h; inhibition, % at 10 µM; 98,000 tested, 5% active; AID 738
CYP2C9 inhib = inhibitors of human CYP2C9 | P11712 | inhibition, % at 5 µM | 96,000 tested, 20% active | CYP2C9 Supersomes, luciferin-H conversion, luminescence | AID 777;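 active = blocking of liver enzyme CYP2C9 beyond about 50% at 5 µM, limit read from the data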
PostGolgi yeast = growth inhibition of a yeast mutant, post-Golgi transport screen. post-Golgi transport phenotypic cell assay. inhibition, % at 10 µM. 98,000 tested, 0.9% active;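 note: yeast cells grown in 1536-well plates; yeast grown about 18 h at 30C before absorbance read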
CYP2C19 inhib = blocks human cytochrome P450 2C19 | P33261 | CYP2C19 Supersomes, luciferin-H EGE luminescence, 30 min | inhibition, % at 5 µM | 96,000 tested, 21% active | AID 778;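 active = CYP2C19 inhibition above a set limit at 5 µM in the primary screen, cut at about 50% in these data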
Each line names hits and unclear results; the compound was inactive in the other large screens. In the library only some 32% were active in any assay of this set; here they are far more common. Cut-off read from the data, not from the text of the source, unless noted: active = inhibition above about 30%; inactive = the rest.

COc1ccc(/C=C2\CCCC(C(=O)C(F)(F)F)=C2O)cc1	CYP2C9 inhib 81.7
Cc1nn(-c2ccccc2)c2sc(C(=O)N3CCc4ccccc4C3)cc12	PostGolgi ctrl 45
Cc1cc(NC(=O)COC(=O)[C@H](C)NC(=O)c2ccccc2)no1	none
COC(=O)c1sccc1NC(=O)c1cc(-c2ccc(C)cc2C)nc2ccccc12	CYP2C9 inhib 59
O=C(CCc1ccccc1)n1nc(-c2ccco2)nc1SCc1ccccc1	none
COc1cc(C2C3=C(CCCC3=O)Nc3[nH]n(-c4ccccc4)c(=O)c32)ccc1O (configuration not stated)	none
CC(=O)N1CCc2cc(S(=O)(=O)NCCC(=O)Nc3cccc(C)c3C)ccc21	none
Cc1c(NC(=O)/C=C/c2cn(-c3ccccc3)nc2-c2ccccc2)c(=O)n(-c2ccccc2)n1C	none
O=C(NC(C(=O)N/N=C/c1cccc2ccccc12)c1n[nH]c(=O)c2ccccc12)c1ccccc1 (configuration not stated)	CYP2C9 inhib 56
N=c1n(CC(=O)O)c2ccccc2n1Cc1ccccc1Cl	none
O=C(Nc1ccc2oc(=O)ccc2c1)c1ccco1	none
O=C(Nc1ccc(C(F)(F)F)cc1)C1CC(=O)N(c2ccc3c(c2)OCCO3)C1 (configuration not stated)	none
O=C1CNCc2[nH]c3ccccc3c2N1c1ccccc1	PostGolgi ctrl 31.6
CC(NC(=O)c1cccs1)C(=O)NC1=NCCS1 (configuration not stated)	none
CC(C)(C)NC(=O)CSc1nc(-c2ccccc2)c(-c2ccccc2)[nH]1	none
Cc1nn(C)c(C)c1S(=O)(=O)N(CC(=O)NC1CCCCCC1)c1ccc(C(C)C)cc1	none
Cc1cc2c3c(c1C)C1(C(=O)N3C(C)(C)CC2C)C(C#N)=C(N)Oc2cc(O)ccc21 (configuration not stated)	none
CCc1nc2oc3ccccc3c(=O)c2c(=O)n1CCOC	none
O=C(CSc1nnnn1C1CCCCC1)NCc1ccc2c(c1)OCO2	CYP2C9 inhib 92, CYP2C19 inhib 92
O/N=C(\c1ccc(Cl)cc1)c1ncc(C(F)(F)F)cc1Cl	CYP2C9 inhib 86, CYP2C19 inhib 98
CCOC(=O)Cn1c(=NC(=O)CSC(C)=O)sc2ccccc21	CYP2C9 inhib 81
COc1ccc(-c2cc(-c3cccs3)c(C#N)c(SCC(=O)NCc3ccco3)n2)cc1	CYP2C9 inhib 84.7
c1ccc(CSc2ncn(-c3ccccc3)n2)cc1	CYP2C9 inhib 79, CYP2C19 inhib 85
O=C(Cc1c(F)cccc1Cl)Nc1ccncc1	CYP2C9 inhib 71, PostGolgi yeast 37, CYP2C19 inhib 82
CCOc1ccc(OCCSc2nnnn2C2CCCCC2)cc1	CYP2C9 inhib 87.5, CYP2C19 inhib 56.8
CC1(C)CC(=O)C2=C(C1)NC(SCC(=O)Nc1ccccc1)=C(C#N)C21CCCCC1	none
COc1ccc(N(CC(=O)Nc2ccc(S(=O)(=O)N3CCCC3)cc2)S(C)(=O)=O)cc1OC	none (no result: CYP2C19 act, CYP2C9 act, CYP2C9 inhib, CYP2C19 inhib)
Cc1ccc(N(CC(=O)NC2CCCC2)C(=O)CCCC(=O)Nc2ccccn2)cc1C	CYP2C9 inhib 55.8, CYP2C19 inhib 55.6
CCC(=O)Nc1cccc(Br)c1	none
O=C(Nc1ccccc1-c1nnc(SCc2ccccc2Cl)o1)c1ccccc1	CYP2C9 inhib 55
Cc1ccc(C)n1-c1sccc1C(=O)O	none
COc1cccc2[nH]c3c(N4CCC(C)CC4)ncnc3c12	none
CCCc1nc(SCC(=O)N2CCc3ccccc32)c2c(=O)n(C)c(=O)n(C)c2n1	CYP2C9 inhib 50.0 (no result: PostGolgi ctrl, PostGolgi yeast)
c1ccc(Cc2nnc3sc(-c4ccccn4)nn23)cc1	CYP2C9 inhib 63, CYP2C19 inhib 92
CC1CN(C(=O)COC(=O)c2cccs2)CC(C)O1 (configuration not stated)	none
CCOC(=O)C1CCN(S(=O)(=O)Cc2ccc(Cl)cc2)CC1	CYP2C9 inhib 93, CYP2C19 inhib 87
C/C(=N/NS(=O)(=O)c1ccc(C)cc1)c1cccc(NC(=O)c2cccc(Cl)c2)c1	none
Cc1nc2ncnn2c(C)c1CCC(=O)NCc1ccc2c(c1)OCO2	none
COc1ccc(OC)c(C2C(C(C)=O)=C(O)C(=O)N2c2ccc(O)cc2)c1 (configuration not stated)	none
CCOC(=O)N1CCC(N(CCOC)C(=O)Nc2ccc(Cl)c(Cl)c2)CC1	PostGolgi ctrl 64
CCc1c(C)nc(N)n2c(SCC(=O)N3CCCC(C)C3)nnc12 (configuration not stated)	none
COc1ccc(S(=O)(=O)Nc2ccc3c(c2)COC3=O)cc1OC	CYP2C19 inhib 84
O=C1C=C(NCc2ccccc2)C2(CCCCC2)O1	CYP2C19 inhib 70
COc1cc(O)oc1C=Nc1ccc(C(F)(F)F)cc1	none
CC(=O)c1ccc(Nc2nc(C)nc3c2oc2ccccc23)cc1	none (no result: PostGolgi ctrl, PostGolgi yeast)
COc1ccc(NC(=O)c2cccnc2)c(OC)c1	none
COC(=O)c1cn(NC(=O)c2cc(OC)c(OC)c(OC)c2)c(=O)c2ccccc12	none
O=c1cc(C(F)(F)C(F)F)oc2ccccc12	none
CC(C)OC(=O)CSc1nc2ccccc2s1	none
COC(=O)CC1SC(=O)NC1=Nc1cccc(C)c1 (configuration not stated)	none
CCOC(=O)N1CCC(N2C(=O)c3ccccc3C2Nc2ccccc2)CC1 (configuration not stated)	CYP2C9 inhib 79.9, CYP2C19 inhib 64.9
Cc1cc(N)c(-n2cc3c(=O)n(C)c(=O)n(C)c3c2)cc1C	PostGolgi ctrl 32
O=C(CN(c1ccccc1F)S(=O)(=O)c1ccccc1)NC1CCCCCC1	CYP2C9 inhib 52.0
CCOC(=O)C1C(=O)C(C(=O)OCC)C(c2cccnc2)NC1c1cccnc1 (configuration not stated)	none
CCc1ccc(N2CC(C(=O)Nc3ccccc3F)CC2=O)cc1 (configuration not stated)	CYP2C9 inhib 82.0
OC(COc1ccc2c(c1)CCC2)Cn1cnc2ccccc21 (configuration not stated)	none
CCNC(=S)NNC(=O)c1cc(-c2ccccc2C)nc2ccccc12	CYP2C9 inhib 60
c1ccc(COc2ccc(CN3CCN(c4ccccn4)CC3)cc2)cc1	CYP2C9 inhib 58.9, PostGolgi yeast 73.2
